# Reference: PubChem BioAssay
# Records with an inconclusive call do not appear. Calls of active or inactive are those of the source.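 Rule for the calls, unless noted: active = normalized viability below 100% at a tested concentration; inactive = the rest.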
# Assays:
# [1] = growth inhibition of DIPG glioma cells, dose response, cell-based, SU-DIPG-XVII, MIPE5.0, CellTiter-Glo, qHTS (AID 1347060; cut-off not given, nearly all actives have AC50 up to about 26 µM;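 note: cells exposed to compound for 48 hours before viability readout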); conditions: SU-DIPG-XVII viability, CellTiter-Glo ATP luminescence
# [2] = growth inhibition of DIPG glioma cells, dose response, cell-based, SU-DIPG-XIII, MIPE4.0, CellTiter-Glo, qHTS (AID 1347061; cut-off not given, nearly all actives have AC50 up to about 37 µM;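 note: cells exposed to compound for 48 hours before readout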); conditions: SU-DIPG-XIII viability, CellTiter-Glo ATP luminescence
# [3] = growth inhibition of DIPG glioma cells, dose response, cell-based, JHH-DIPG-1, MIPE4.0, CellTiter-Glo, qHTS (AID 1347062; cut-off not given, nearly all actives have AC50 up to about 27 µM;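 note: cells exposed to compound for two days before readout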); conditions: JHH-DIPG-1 viability, CellTiter-Glo ATP luminescence
# [4] = growth inhibition of DIPG glioma cells, dose response, cell-based, SU-DIPG-IV, MIPE4.0, CellTiter-Glo, qHTS (AID 1347063; cut-off not given, nearly all actives have AC50 up to about 30 µM;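 note: compound exposure lasted 48 hours before the viability readout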); conditions: SU-DIPG-IV viability, CellTiter-Glo ATP luminescence
# [5] = viability loss in pontine glioma line – cell-based, SU-DIPG-XXV, MIPE5.0, CellTiter-Glo, qHTS, dose response (AID 1347065; cut-off not given, nearly all actives have AC50 up to about 26 µM;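 note: cells exposed to compound for 48 hours before ATP readout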); conditions: CellTiter-Glo ATP luminescence
# [6] = SU-DIPG-VI glioma cell viability, MIPE4.0 library, CellTiter-Glo luminescence, qHTS (AID 1347066; cut-off not given, nearly all actives have AC50 up to about 30 µM;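 note: cells exposed to compound for 48 hours before readout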); conditions: CellTiter-Glo ATP luminescence
# [7] = JHH-DIPG-1 glioma cell viability, MIPE5.0 library, CellTiter-Glo luminescence, qHTS (AID 1347067; cut-off not given, nearly all actives have AC50 up to about 26 µM;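 note: cells exposed to compound for 48 hours before readout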); conditions: JHH-DIPG-1 glioma viability, CellTiter-Glo ATP luminescence
# [8] = sensitizers of A549 cells to miR-34 induction, primary screen, imaging, A549 dox-inducible miR-34, nuclei and caspase counts (AID 1347080;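 active = compounds whose cell count with miR-34 switched on is under 0.7 times the count with it off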); conditions: A549 miR-34 inducible, Hoechst nuclei count, 48 h
# [9] = modifiers of HSF1 nuclear foci, imaging, Selleck Cancer Library (AID 1347162; in the data active = plate-normalised HSF1 focus index below about 0.46); conditions: human cells, at 10 µM; SSMD: measured here: HSF1 foci SSMD mean; cell count: measured here: cell number; plate-normalised HSF1 focus index: stronger effect = lower value
# [10] = survival rescue of mitochondrial mutant cells in low glucose, primary screen, MELAS cybrids, Rieske KO mouse fibroblasts, CellTiter-Glo (AID 1508586;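 active = mean z-score across replicates of 1.96 or higher in either the MELAS or the Rieske mutant cell line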;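 note: z relative to plate mean and SD of compound and empty wells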)
# [11] = ovarian cancer cell viability with rucaparib, profiling panel, oncology-focused library, rucaparib conditional (AID 1508598); conditions: patient-derived ovarian cancer cells, CellTiter-Glo viability, 144 h, stronger effect = lower value
# [12] = LFS_MB_P medulloblastoma growth inhibition, cell-based, chromothripsis tumors, cisplatin or BGB combos (AID 1671449; in the data active = inhibition above about 80%;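 note: cells exposed for 96 hours; 0% = vehicle DMSO and 100% = killing by high DMSO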); conditions: LFS_MB_P medulloblastoma cells
# [13] = HDN33 neuroblastoma growth inhibition, cell-based, chromothripsis tumors, cisplatin or BGB combos (AID 1671450; in the data active = inhibition above about 80%;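 note: cells exposed to compound for four days; 0% = vehicle DMSO and 100% = cell killing by high DMSO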); conditions: HDN33 neuroblastoma cells, stronger effect = higher value
# [14] = ICB984 medulloblastoma cell growth inhibition, synergistic combos for chromothripsis tumors, cisplatin or BGB combos (AID 1671451; call rule not given here;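 note: cells exposed for 96 hours before readout; 0% = vehicle DMSO and 100% = killing by high DMSO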); conditions: ICB984 medulloblastoma cells, drug combinations, stronger effect = higher value
# [15] = HTB85 osteosarcoma cell growth inhibition, synergistic combos for chromothripsis tumors, BGB or cisplatin IC20 combos (AID 1671453; in the data active = inhibition above about 80%;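 note: cells exposed for 96 hours before readout; 0% = vehicle DMSO and 100% = high DMSO killing control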); conditions: HTB85 osteosarcoma cells, drug combinations, stronger effect = higher value
# [16] = MDA-MB-436 breast carcinoma cell growth inhibition, synergistic combos for chromothripsis tumors, BGB or cisplatin combos (AID 1671458; call rule not given here;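 note: cells exposed for 96 hours; 0% = vehicle DMSO and 100% = killing by high DMSO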); conditions: MDA-MB-436 breast carcinoma growth inhibition, drug combinations, stronger effect = higher value
# [17] = growth inhibition of BT084 medulloblastoma cells, cell-based, ICGC_MB145, cisplatin and BGB IC40 combos (AID 1671461; in the data active = inhibition above about 80%;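 note: cells exposed to drugs for 96 hours; 0% = vehicle DMSO and 100% = high DMSO full killing control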); conditions: drug combinations, stronger effect = higher value
# [18] = growth inhibition of RCMB18 medulloblastoma cells, cell-based, cisplatin and BGB IC40 combos (AID 1671462; in the data active = inhibition above about 80%;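 note: cells exposed to compound for four days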); conditions: stronger effect = higher value
structure (smiles),measurement,setting,value
CN(C)Cc1c(C(=O)NCCOc2ccc(C(=O)NO)cc2)oc2ccccc12,AC50,[1],4.17 µM (active)
same,AC50,[2],4.69 µM (active)
same,AC50,[3],0.935 µM (active)
same,AC50,[4],3.32 µM (active)
same,AC50,[5],0.833 µM (active)
same,AC50,[6],2.96 µM (active)
same,AC50,[7],0.934 µM (active)
same,fold change,"[8]; stronger effect = lower value, cell number ratio, induced over uninduced",1.4 (inactive)
same,fold change,[8]; measured here: relative caspase fold change +Dox/-Dox,0.9
same,cell count,"[8]; measured here: total cells with miR-34 induction, stronger effect = lower value",1280
same,cell count,[8]; measured here: total cells without miR-34 induction,916
same,SSMD,[9],0.722
same,cell count,[9],7540
same,plate-normalised HSF1 focus index,[9],1.05 (inactive)
same,z-score,"[10]; MELAS cybrid survival, CellTiter-Glo 48 h, stronger effect = higher value",0.162 (inactive)
same,z-score,"[10]; Rieske KO mouse fibroblast survival, CellTiter-Glo 72 h",-1.7
same,viability,"[11]; at 0.000305 µM, OCI-C5x cells, with rucaparib 10 µM, 100% = cells with rucaparib alone",130% (inactive)
same,viability,"[11]; at 0.000305 µM, OCI-C5x cells, without rucaparib",128% (inactive)
same,viability,"[11]; at 0.000305 µM, OCI-P5x cells, with rucaparib 20 µM, 100% = cells with rucaparib alone",105% (inactive)
same,viability,"[11]; at 0.000305 µM, OCI-P5x cells, without rucaparib",104% (inactive)
same,viability,"[11]; at 0.00122 µM, OCI-C5x cells, with rucaparib 10 µM, 100% = cells with rucaparib alone",129% (inactive)
same,viability,"[11]; at 0.00122 µM, OCI-C5x cells, without rucaparib",123% (inactive)
same,viability,"[11]; at 0.00122 µM, OCI-P5x cells, with rucaparib 20 µM, 100% = cells with rucaparib alone",103% (inactive)
same,viability,"[11]; at 0.00122 µM, OCI-P5x cells, without rucaparib",104% (inactive)
same,viability,"[11]; at 0.00488 µM, OCI-C5x cells, with rucaparib 10 µM, 100% = cells with rucaparib alone",144% (inactive)
same,viability,"[11]; at 0.00488 µM, OCI-C5x cells, without rucaparib",128% (inactive)
same,viability,"[11]; at 0.00488 µM, OCI-P5x cells, with rucaparib 20 µM, 100% = cells with rucaparib alone",97.2% (active)
same,viability,"[11]; at 0.00488 µM, OCI-P5x cells, without rucaparib",101% (inactive)
same,viability,"[11]; at 0.0195 µM, OCI-C5x cells, with rucaparib 10 µM, 100% = cells with rucaparib alone",118% (inactive)
same,viability,"[11]; at 0.0195 µM, OCI-C5x cells, without rucaparib",131% (inactive)
same,viability,"[11]; at 0.0195 µM, OCI-P5x cells, with rucaparib 20 µM, 100% = cells with rucaparib alone",81.2% (active)
same,viability,"[11]; at 0.0195 µM, OCI-P5x cells, without rucaparib",97.1% (active)
same,viability,"[11]; at 0.0781 µM, OCI-C5x cells, with rucaparib 10 µM, 100% = cells with rucaparib alone",121% (inactive)
same,viability,"[11]; at 0.0781 µM, OCI-C5x cells, without rucaparib",138% (inactive)
same,viability,"[11]; at 0.0781 µM, OCI-P5x cells, with rucaparib 20 µM, 100% = cells with rucaparib alone",91.6% (active)
same,viability,"[11]; at 0.0781 µM, OCI-P5x cells, without rucaparib",104% (inactive)
same,viability,"[11]; at 0.313 µM, OCI-C5x cells, with rucaparib 10 µM, 100% = cells with rucaparib alone",123% (inactive)
same,viability,"[11]; at 0.313 µM, OCI-C5x cells, without rucaparib",132% (inactive)
same,viability,"[11]; at 0.313 µM, OCI-P5x cells, with rucaparib 20 µM, 100% = cells with rucaparib alone",69.9% (active)
same,viability,"[11]; at 0.313 µM, OCI-P5x cells, without rucaparib",79.9% (active)
same,viability,"[11]; at 1.25 µM, OCI-C5x cells, with rucaparib 10 µM, 100% = cells with rucaparib alone",135% (inactive)
same,viability,"[11]; at 1.25 µM, OCI-C5x cells, without rucaparib",150% (inactive)
same,viability,"[11]; at 1.25 µM, OCI-P5x cells, with rucaparib 20 µM, 100% = cells with rucaparib alone",82.3% (active)
same,viability,"[11]; at 1.25 µM, OCI-P5x cells, without rucaparib",77.6% (active)
same,viability,"[11]; at 5 µM, OCI-C5x cells, with rucaparib 10 µM, 100% = cells with rucaparib alone",8.92% (active)
same,viability,"[11]; at 5 µM, OCI-C5x cells, without rucaparib",7.82% (active)
same,viability,"[11]; at 5 µM, OCI-P5x cells, with rucaparib 20 µM, 100% = cells with rucaparib alone",5.56% (active)
same,viability,"[11]; at 5 µM, OCI-P5x cells, without rucaparib",34% (active)
same,inhibition,"[12]; at 0.5 µM, stronger effect = higher value",21.6% (inactive)
same,inhibition,"[12]; measured here: combination with BGB IC20, at 0.005 µM",-27.6%
same,inhibition,"[12]; measured here: combination with BGB IC40, at 0.005 µM",-6.96%
same,inhibition,"[12]; measured here: combination with BGB IC40, at 0.05 µM",9.02%
same,inhibition,"[12]; measured here: combination with cisplatin, at 0.5 µM, stronger effect = higher value",46.7%
same,inhibition,"[12]; measured here: combination with cisplatin, at 5 µM, stronger effect = higher value",110%
same,inhibition,"[13]; BGB combo, at 5 µM",99.4%
same,inhibition,[13]; at 0.5 µM,78.8% (inactive)
same,inhibition,"[13]; cisplatin combo, at 5 µM",99.8%
same,inhibition,"[13]; measured here: with BGB IC20 combination, at 0.5 µM",69%
same,inhibition,"[13]; measured here: with cisplatin IC20 combination, at 0.5 µM",82.8%
same,inhibition,"[13]; single agent, at 5 µM",99.8%
same,inhibition,"[14]; BGB IC20 combo, at 0.005 µM",27.4%
same,inhibition,"[14]; BGB IC40 combo, at 0.005 µM",31.8%
same,inhibition,"[14]; BGB IC40 combo, at 0.05 µM",93.6%
same,inhibition,[14]; at 0.5 µM,-23.7% (inactive)
same,inhibition,"[14]; cisplatin combo, at 0.05 µM",93.4%
same,inhibition,"[14]; cisplatin combo, at 0.5 µM",-34.8%
same,inhibition,"[14]; cisplatin combo, at 5 µM",-32%
same,inhibition,"[14]; measured here: 5 uM single agent, at 5 µM",-19.3%
same,inhibition,[15]; at 0.5 µM,87.5% (active)
same,inhibition,"[15]; measured here: with BGB IC20, at 0.5 µM",87.4%
same,inhibition,"[15]; measured here: with BGB IC20, at 5 µM",99.8%
same,inhibition,"[15]; measured here: with cisplatin IC20, at 0.5 µM",90.7%
same,inhibition,"[15]; measured here: with cisplatin IC20, at 5 µM",99.9%
same,inhibition,"[15]; single agent, at 5 µM",99.8%
same,inhibition,[16]; at 0.5 µM,43.7% (inactive)
same,inhibition,"[16]; measured here: BGB combination, at 0.5 µM",36%
same,inhibition,"[16]; measured here: BGB combination, at 5 µM",60%
same,inhibition,"[16]; measured here: cisplatin combination, at 0.5 µM",42%
same,inhibition,"[16]; measured here: cisplatin combination, at 5 µM",69.4%
same,inhibition,[17]; at 0.5 µM,52% (inactive)
same,inhibition,"[17]; cisplatin combination, at 0.5 µM",79.4%
same,inhibition,"[17]; cisplatin combination, at 5 µM",101%
same,inhibition,"[17]; measured here: BGB IC40 combination 0.05 uM, at 0.05 µM",30.2%
same,inhibition,"[17]; single agent, at 5 µM",108%
same,inhibition,[18]; at 0.5 µM,47.1% (inactive)
same,inhibition,"[18]; cisplatin combo, at 5 µM",96.9%
same,inhibition,"[18]; measured here: BGB IC40 combination, at 0.05 µM",20.1%
same,inhibition,"[18]; measured here: combination with cisplatin, at 0.5 µM",58.8%
same,inhibition,"[18]; single agent, at 5 µM",92.2%
